Source: PubChem BioAssay (NCATS)
Inconclusive results are not listed. Where a call stands in place of a potency, no number is given. Active and inactive are the calls of the source. The call rests on the fitted dose curve; tested in HEK293 reporter line.

assay: qHTS for Inhibitors of the Functional Ribonucleoprotein Complex (vRNP) of Lassa (LASV) Arenavirus: LASV Primary Screen - GLuc reporter signal (AID 1347082); conditions: LASV minigenome vRNP, Gaussia luciferase reporter; series mostly up to 57.5 µM; further: nearly all actives have a fitted effect of over 60% in size

Row | SMILES | Potency
1 | O=C(O)[C@H](O)c1ccccc1 | inactive
2 | CC(=O)[C@H]1CC[C@H]2[C@@H]3C=CC4=CC(=O)CC[C@@]4(C)[C@@H]3CC[C@]12C | inactive
3 | CCn1nc(C(=O)O)c(=O)c2cc3c(cc21)OCO3 | inactive
4 | O=C(O)c1ccccc1Nc1cccc(C(F)(F)F)c1 | inactive
5 | N#Cc1ccc(C(c2ccc(C#N)cc2)n2cncn2)cc1 | inactive
6 | CCOC(=O)C(O)c1ccccc1 (stereo not drawn) | inactive
7 | O=C(N/N=C/c1ccccc1O)c1ccncc1 | inactive
8 | Cc1cnc(NC(=O)C2=C(O)c3ccccc3S(=O)(=O)N2C)s1 | inactive
9 | CCN1CCC[C@H]1CNC(=O)c1cc(S(N)(=O)=O)ccc1OC | inactive
10 | COC(=O)C1=C(C)NC(C)=C(C(=O)OCCc2ccc(N3CCN(C(c4ccccc4)c4ccccc4)CC3)cc2)C1c1cccc([N+](=O)[O-])c1 (stereo not drawn) | inactive
11 | N#CC1(c2ccc(F)cc2)CCC(=O)CC1 | inactive
12 | NCCCNCCSP(=O)(O)O | inactive
13 | O=C(O)c1[nH]n(-c2ccc(S(=O)(=O)O)cc2)c(=O)c1N=Nc1ccc(S(=O)(=O)O)cc1 | inactive
14 | COc1ccc2c(c1)c(CC(=O)OC/C=C(\C)CC/C=C(\C)CCC=C(C)C)c(C)n2C(=O)c1ccc(Cl)cc1 | inactive
15 | Oc1ccc(OCc2ccccc2)cc1 | inactive
16 | Cc1coc2ccccc2c1=O | inactive
17 | O=C(OCc1ccccc1)c1ccccc1 | inactive
18 | CN1C(C(=O)Nc2ccccn2)=C(O)c2ccccc2S1(=O)=O | inactive
19 | CCCCCCCCCCCCSCCOCCO | inactive
20 | Nc1ccc(O)cc1 | inactive

assay: qHTS for Inhibitors of the Functional Ribonucleoprotein Complex (vRNP) of Lassa (LASV) Arenavirus: Viability assay - alamar blue signal for LASV Primary Screen (AID 1347083); conditions: cell viability, alamar blue fluorescence (LASV minigenome counter-screen); series mostly up to 57.5 µM; further: nearly all actives have a fitted effect of over 80% in size

Row | SMILES | Potency
21 | COCCOC(=O)C1=C(C)NC(C)=C(C(=O)OC(C)C)C1c1cccc([N+](=O)[O-])c1 (stereo not drawn) | inactive
22 | CC(C)(C)CC(C)(C)c1ccc(O)c(-n2nc3ccccc3n2)c1 | inactive
23 | C[C@H]1C[C@H](O)c2ccsc2S1(=O)=O | inactive
24 | CCN1CCC[C@H]1CNC(=O)c1c(O)c(Cl)cc(Cl)c1OC | inactive
25 | O=C(O)CN(CCN(CC(=O)O)CC(=O)O)CCN(CC(=O)O)CC(=O)O | inactive
26 | O=C1OC2(c3ccccc31)c1cc(Br)c(O)c(Br)c1Oc1c2cc(Br)c(O)c1Br | inactive
27 | CC(=O)OC(C)OC(=O)C(C)c1ccc(-c2ccccc2)c(F)c1 (stereo not drawn) | inactive
28 | CC1CC(OC(=O)c2ccccc2O)CC(C)(C)C1 (stereo not drawn) | inactive
29 | CC(=O)OCC(COC(C)=O)OC(C)=O | inactive
30 | CN1C(CSCC(F)(F)F)Nc2cc(Cl)c(S(N)(=O)=O)cc2S1(=O)=O (stereo not drawn) | inactive
31 | O=C(CCBr)N1CCN(C(=O)CCBr)CC1 | inactive
32 | CCN1CCCC1CNC(=O)c1cc(S(=O)(=O)CC)c(N)cc1OC (stereo not drawn) | inactive
33 | O=c1[nH]cnc2[nH]ncc12 | inactive
34 | NC1CCN(c2nc3c(cc2F)c(=O)c(C(=O)O)cn3-c2ccc(F)cc2F)C1 (stereo not drawn) | inactive
35 | COc1cc(C(=O)OC(COCCC(C)C)CN2CCOCC2)cc(OC)c1OC (stereo not drawn) | inactive
36 | O=C(O)Cn1cnnn1 | inactive
37 | COC(=O)CCCCC(CCSS/C(CCO)=C(\C)N(C=O)Cc1cnc(C)nc1N)SC(C)=O (stereo not drawn) | inactive
38 | O=[N+]([O-])c1cncn1CCN1CCOCC1 | inactive
39 | CCCCC(CC)CNC(=O)CC(C)OC(=O)CCC(=O)O (stereo not drawn) | inactive
40 | O=C(O)[C@H](O)c1ccccc1 | inactive

Row | SMILES | Potency
41 | CC(=O)[C@H]1CC[C@H]2[C@@H]3C=CC4=CC(=O)CC[C@@]4(C)[C@@H]3CC[C@]12C | inactive
42 | CCn1nc(C(=O)O)c(=O)c2cc3c(cc21)OCO3 | inactive
43 | O=C(O)c1ccccc1Nc1cccc(C(F)(F)F)c1 | inactive
44 | N#Cc1ccc(C(c2ccc(C#N)cc2)n2cncn2)cc1 | inactive
45 | CCOC(=O)C(O)c1ccccc1 (stereo not drawn) | inactive
46 | O=C(N/N=C/c1ccccc1O)c1ccncc1 | inactive
47 | Cc1cnc(NC(=O)C2=C(O)c3ccccc3S(=O)(=O)N2C)s1 | inactive
48 | CCN1CCC[C@H]1CNC(=O)c1cc(S(N)(=O)=O)ccc1OC | inactive
49 | COC(=O)C1=C(C)NC(C)=C(C(=O)OCCc2ccc(N3CCN(C(c4ccccc4)c4ccccc4)CC3)cc2)C1c1cccc([N+](=O)[O-])c1 (stereo not drawn) | inactive
50 | N#CC1(c2ccc(F)cc2)CCC(=O)CC1 | inactive
51 | NCCCNCCSP(=O)(O)O | inactive
52 | O=C(O)c1[nH]n(-c2ccc(S(=O)(=O)O)cc2)c(=O)c1N=Nc1ccc(S(=O)(=O)O)cc1 | inactive
53 | COc1ccc2c(c1)c(CC(=O)OC/C=C(\C)CC/C=C(\C)CCC=C(C)C)c(C)n2C(=O)c1ccc(Cl)cc1 | inactive
54 | Oc1ccc(OCc2ccccc2)cc1 | inactive
55 | Cc1coc2ccccc2c1=O | inactive
56 | O=C(OCc1ccccc1)c1ccccc1 | inactive
57 | CN1C(C(=O)Nc2ccccn2)=C(O)c2ccccc2S1(=O)=O | inactive
58 | CCCCCCCCCCCCSCCOCCO | inactive
59 | Nc1ccc(O)cc1 | inactive

assay: qHTS for Inhibitors of the Functional Ribonucleoprotein Complex (vRNP) of Lymphocytic Choriomeningitis Arenaviruses (LCMV): Viability assay - alamar blue signal for LCMV Primary Screen (AID 1347085); conditions: alamar blue viability counter-screen, LCMV vRNP screen cells; series mostly up to 57.5 µM; further: nearly all actives have a fitted effect of over 80% in size

Row | SMILES | Potency
60 | COCCOC(=O)C1=C(C)NC(C)=C(C(=O)OC(C)C)C1c1cccc([N+](=O)[O-])c1 (stereo not drawn) | inactive
61 | CC(C)(C)CC(C)(C)c1ccc(O)c(-n2nc3ccccc3n2)c1 | inactive
62 | C[C@H]1C[C@H](O)c2ccsc2S1(=O)=O | inactive
63 | CCN1CCC[C@H]1CNC(=O)c1c(O)c(Cl)cc(Cl)c1OC | inactive
64 | O=C(O)CN(CCN(CC(=O)O)CC(=O)O)CCN(CC(=O)O)CC(=O)O | inactive
65 | O=C1OC2(c3ccccc31)c1cc(Br)c(O)c(Br)c1Oc1c2cc(Br)c(O)c1Br | inactive
66 | CC(=O)OC(C)OC(=O)C(C)c1ccc(-c2ccccc2)c(F)c1 (stereo not drawn) | inactive
67 | CC1CC(OC(=O)c2ccccc2O)CC(C)(C)C1 (stereo not drawn) | inactive
68 | CC(=O)OCC(COC(C)=O)OC(C)=O | inactive
69 | CN1C(CSCC(F)(F)F)Nc2cc(Cl)c(S(N)(=O)=O)cc2S1(=O)=O (stereo not drawn) | inactive
70 | O=C(CCBr)N1CCN(C(=O)CCBr)CC1 | inactive
71 | CCN1CCCC1CNC(=O)c1cc(S(=O)(=O)CC)c(N)cc1OC (stereo not drawn) | inactive
72 | O=c1[nH]cnc2[nH]ncc12 | inactive
73 | NC1CCN(c2nc3c(cc2F)c(=O)c(C(=O)O)cn3-c2ccc(F)cc2F)C1 (stereo not drawn) | inactive
74 | COc1cc(C(=O)OC(COCCC(C)C)CN2CCOCC2)cc(OC)c1OC (stereo not drawn) | inactive
75 | O=C(O)Cn1cnnn1 | inactive
76 | COC(=O)CCCCC(CCSS/C(CCO)=C(\C)N(C=O)Cc1cnc(C)nc1N)SC(C)=O (stereo not drawn) | inactive
77 | O=[N+]([O-])c1cncn1CCN1CCOCC1 | inactive
78 | CCCCC(CC)CNC(=O)CC(C)OC(=O)CCC(=O)O (stereo not drawn) | inactive
79 | O=C(O)[C@H](O)c1ccccc1 | inactive

Row | SMILES | Potency
80 | CC(=O)[C@H]1CC[C@H]2[C@@H]3C=CC4=CC(=O)CC[C@@]4(C)[C@@H]3CC[C@]12C | inactive
81 | CCn1nc(C(=O)O)c(=O)c2cc3c(cc21)OCO3 | inactive
82 | O=C(O)c1ccccc1Nc1cccc(C(F)(F)F)c1 | inactive
83 | N#Cc1ccc(C(c2ccc(C#N)cc2)n2cncn2)cc1 | inactive
84 | CCOC(=O)C(O)c1ccccc1 (stereo not drawn) | inactive
85 | O=C(N/N=C/c1ccccc1O)c1ccncc1 | inactive
86 | Cc1cnc(NC(=O)C2=C(O)c3ccccc3S(=O)(=O)N2C)s1 | inactive
87 | CCN1CCC[C@H]1CNC(=O)c1cc(S(N)(=O)=O)ccc1OC | inactive
88 | COC(=O)C1=C(C)NC(C)=C(C(=O)OCCc2ccc(N3CCN(C(c4ccccc4)c4ccccc4)CC3)cc2)C1c1cccc([N+](=O)[O-])c1 (stereo not drawn) | inactive
89 | N#CC1(c2ccc(F)cc2)CCC(=O)CC1 | inactive
90 | NCCCNCCSP(=O)(O)O | inactive
91 | O=C(O)c1[nH]n(-c2ccc(S(=O)(=O)O)cc2)c(=O)c1N=Nc1ccc(S(=O)(=O)O)cc1 | inactive
92 | COc1ccc2c(c1)c(CC(=O)OC/C=C(\C)CC/C=C(\C)CCC=C(C)C)c(C)n2C(=O)c1ccc(Cl)cc1 | inactive
93 | Oc1ccc(OCc2ccccc2)cc1 | inactive
94 | Cc1coc2ccccc2c1=O | inactive
95 | O=C(OCc1ccccc1)c1ccccc1 | inactive
96 | CN1C(C(=O)Nc2ccccn2)=C(O)c2ccccc2S1(=O)=O | inactive
97 | CCCCCCCCCCCCSCCOCCO | inactive
98 | Nc1ccc(O)cc1 | inactive
